# Test results reported in ChEMBL document CHEMBL3988442, “University of Dundee, Small-Polar-MMV Screening Library” (2021).
# For some assays here: Entries with a potency or affinity are not part of this list.
# How the values were obtained:
# Parameters in all cases: scale not given: direction of the effect not stated beside the values
# [1] = molecular target: Protein translocase subunit SecA (Escherichia coli (strain K12)) (UniProt P10408); assay: Assay to Identify E. coli SecA ATPase Inhibitors; assay type: functional; settings: 30 µM
# [2] = molecular target: T1, Ubiquitin-activating enzyme e1, putative (Leishmania donovani (strain BPK282A1)) (UniProt E9BSI1); assay: Leishmania donovani Ubiquitin Activating Enzyme (LdE1); assay type: functional; settings: 30 µM
# T1 sequence (whole entry): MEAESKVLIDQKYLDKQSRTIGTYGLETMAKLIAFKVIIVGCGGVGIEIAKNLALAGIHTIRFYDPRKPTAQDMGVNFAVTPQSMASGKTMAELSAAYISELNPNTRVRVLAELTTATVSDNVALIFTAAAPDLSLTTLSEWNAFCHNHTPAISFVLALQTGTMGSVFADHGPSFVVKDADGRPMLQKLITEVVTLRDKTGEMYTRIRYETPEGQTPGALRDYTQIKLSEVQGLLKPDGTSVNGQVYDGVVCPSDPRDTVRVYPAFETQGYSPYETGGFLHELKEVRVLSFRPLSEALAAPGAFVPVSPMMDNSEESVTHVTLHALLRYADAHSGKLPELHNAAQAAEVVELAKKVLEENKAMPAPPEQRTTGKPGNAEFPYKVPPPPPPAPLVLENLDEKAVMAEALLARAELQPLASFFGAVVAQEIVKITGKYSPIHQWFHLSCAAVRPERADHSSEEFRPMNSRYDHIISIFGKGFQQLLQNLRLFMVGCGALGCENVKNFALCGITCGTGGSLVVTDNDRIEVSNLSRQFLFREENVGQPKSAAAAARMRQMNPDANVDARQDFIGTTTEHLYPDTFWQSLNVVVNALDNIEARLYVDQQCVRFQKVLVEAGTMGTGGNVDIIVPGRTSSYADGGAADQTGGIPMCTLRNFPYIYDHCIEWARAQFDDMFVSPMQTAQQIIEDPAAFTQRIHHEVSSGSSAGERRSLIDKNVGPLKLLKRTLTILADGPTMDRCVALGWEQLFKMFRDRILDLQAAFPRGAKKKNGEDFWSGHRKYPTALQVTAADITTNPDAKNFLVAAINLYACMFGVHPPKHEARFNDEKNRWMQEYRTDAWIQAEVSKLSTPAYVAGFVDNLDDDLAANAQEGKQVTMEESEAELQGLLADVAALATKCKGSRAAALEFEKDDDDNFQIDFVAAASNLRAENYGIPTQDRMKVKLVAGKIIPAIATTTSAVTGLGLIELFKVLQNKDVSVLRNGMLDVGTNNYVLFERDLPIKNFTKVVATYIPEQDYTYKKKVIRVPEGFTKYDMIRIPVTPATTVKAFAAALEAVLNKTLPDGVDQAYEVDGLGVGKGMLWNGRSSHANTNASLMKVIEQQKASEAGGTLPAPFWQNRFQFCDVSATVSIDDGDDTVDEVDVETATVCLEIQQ
# [3] = molecular target: AMP-activated protein kinase, AMPK (Homo sapiens) (UniProt P54646+O43741+P54619+Q9UGJ0+Q9Y478+Q13131+Q9UGI9); assay: AMP-dependent Kinase enzyme assay. An in vitro enzyme assay that detects ADP turnover that is directly proportional to AMPK activity. This uses naive AMPK that is activated during the assay with MK-8722; assay type: functional; settings: 30 µM
# [4] = molecular target: Sialic acid-binding Ig-like lectin 9 (Homo sapiens) (UniProt Q9Y336); assay: Hs-Siglec9 ALPHAscreen SOP 20170721; settings: 10 µM
# Trypanosoma cruzi = assay: Trypanosoma cruzi phosphomannomutase and mannose-1-phosphate guanylyltransferase assay; assay type: functional; settings: 10 µM
# [5] = molecular target: T2, Arginase-2, mitochondrial (Homo sapiens) (UniProt P78540); assay: in vitro enzyme assay to detect the production of urea directly proportional to the activity of Arginase II; assay type: functional; settings: 33.3 µM; further: in the data most compounds retested in dose-response had high values
# T2 sequence (whole entry): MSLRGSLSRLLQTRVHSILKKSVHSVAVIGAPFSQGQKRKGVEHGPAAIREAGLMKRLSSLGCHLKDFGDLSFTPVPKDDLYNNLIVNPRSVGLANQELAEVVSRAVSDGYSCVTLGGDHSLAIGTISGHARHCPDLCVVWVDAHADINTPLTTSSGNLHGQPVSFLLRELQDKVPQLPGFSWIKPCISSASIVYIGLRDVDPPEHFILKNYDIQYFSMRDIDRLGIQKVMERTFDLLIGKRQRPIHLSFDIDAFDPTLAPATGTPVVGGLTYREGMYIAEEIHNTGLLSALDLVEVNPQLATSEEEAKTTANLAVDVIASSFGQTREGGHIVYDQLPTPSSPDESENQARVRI
# [6] = molecular target: T3, Proteasome subunit beta (Trypanosoma cruzi) (UniProt O96673); assay: Trypanosoma cruzi proteasome chymotrypsin-like activity (TcProtChymo) assay.; further: in the data most compounds retested in dose-response had high values; assay type: functional; settings: 9.37 µM
# T3 sequence (whole entry): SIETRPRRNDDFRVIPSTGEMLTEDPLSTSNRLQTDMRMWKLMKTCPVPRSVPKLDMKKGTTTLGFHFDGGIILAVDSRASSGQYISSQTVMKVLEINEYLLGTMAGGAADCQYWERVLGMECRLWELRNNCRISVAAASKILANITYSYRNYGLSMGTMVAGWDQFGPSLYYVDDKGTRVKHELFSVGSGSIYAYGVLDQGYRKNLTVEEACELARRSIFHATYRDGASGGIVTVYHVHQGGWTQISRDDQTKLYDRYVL
# Homo sapiens = species: Homo sapiens; assay: To identify inhibition of the IFN signalling (Jak-Stat) pathway via expression of an eGFP reporter gene under the control of an IFN-stimulated response element (ISRE) containing MxA promoter.; assay type: functional; settings: 30 µM
# [7] = molecular target: T4, Tyrosyl-tRNA synthetase, putative (Trypanosoma cruzi (strain CL Brener)) (UniProt Q4DSP6); assay: Trypanosoma cruzi tyrosyl tRNA synthetase (TcYRS) _High Tyrosine SOP; assay type: functional; settings: 30 µM; further: in the data most compounds retested in dose-response had high values
# T4 sequence (whole entry): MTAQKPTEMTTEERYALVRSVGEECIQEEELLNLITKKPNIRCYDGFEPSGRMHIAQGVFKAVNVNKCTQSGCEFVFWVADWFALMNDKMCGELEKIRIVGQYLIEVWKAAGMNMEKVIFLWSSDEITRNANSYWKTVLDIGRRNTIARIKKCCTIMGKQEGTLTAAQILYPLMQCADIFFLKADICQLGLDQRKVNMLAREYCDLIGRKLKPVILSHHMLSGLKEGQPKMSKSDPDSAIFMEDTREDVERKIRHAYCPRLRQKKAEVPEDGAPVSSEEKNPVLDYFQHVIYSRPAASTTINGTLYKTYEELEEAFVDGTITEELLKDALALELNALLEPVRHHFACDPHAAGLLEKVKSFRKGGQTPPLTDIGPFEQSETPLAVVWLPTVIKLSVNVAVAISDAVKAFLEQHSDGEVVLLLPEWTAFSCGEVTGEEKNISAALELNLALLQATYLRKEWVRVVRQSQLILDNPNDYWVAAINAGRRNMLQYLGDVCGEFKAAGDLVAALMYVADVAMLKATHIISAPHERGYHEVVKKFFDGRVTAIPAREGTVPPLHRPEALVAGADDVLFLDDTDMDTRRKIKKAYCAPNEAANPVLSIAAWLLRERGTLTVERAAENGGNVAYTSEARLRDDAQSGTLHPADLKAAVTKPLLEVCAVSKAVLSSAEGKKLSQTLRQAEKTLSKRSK
# [8] = molecular target: T4, Tyrosyl-tRNA synthetase, putative (Trypanosoma cruzi (strain CL Brener)); assay: Trypanosoma cruzi tyrosyl tRNA synthetase (TcYRS) SOP; assay type: functional; settings: 30 µM
# [9] = molecular target: Chromo domain-containing protein 1 (Saccharomyces cerevisiae (strain ATCC 204508 / S288c) (Baker's yeast)) (UniProt P32657); assay: ScCHD-1 Enzyme Inhibition Assay; assay type: functional; settings: 30 µM; further: in the data most compounds retested in dose-response had high values
# Chromo domain-containing protein 1 (Saccharomyces cerevisiae (strain ATCC 204508 / S288c) (Baker's yeast)), sequence (P32657 whole entry, the tested form may be a part): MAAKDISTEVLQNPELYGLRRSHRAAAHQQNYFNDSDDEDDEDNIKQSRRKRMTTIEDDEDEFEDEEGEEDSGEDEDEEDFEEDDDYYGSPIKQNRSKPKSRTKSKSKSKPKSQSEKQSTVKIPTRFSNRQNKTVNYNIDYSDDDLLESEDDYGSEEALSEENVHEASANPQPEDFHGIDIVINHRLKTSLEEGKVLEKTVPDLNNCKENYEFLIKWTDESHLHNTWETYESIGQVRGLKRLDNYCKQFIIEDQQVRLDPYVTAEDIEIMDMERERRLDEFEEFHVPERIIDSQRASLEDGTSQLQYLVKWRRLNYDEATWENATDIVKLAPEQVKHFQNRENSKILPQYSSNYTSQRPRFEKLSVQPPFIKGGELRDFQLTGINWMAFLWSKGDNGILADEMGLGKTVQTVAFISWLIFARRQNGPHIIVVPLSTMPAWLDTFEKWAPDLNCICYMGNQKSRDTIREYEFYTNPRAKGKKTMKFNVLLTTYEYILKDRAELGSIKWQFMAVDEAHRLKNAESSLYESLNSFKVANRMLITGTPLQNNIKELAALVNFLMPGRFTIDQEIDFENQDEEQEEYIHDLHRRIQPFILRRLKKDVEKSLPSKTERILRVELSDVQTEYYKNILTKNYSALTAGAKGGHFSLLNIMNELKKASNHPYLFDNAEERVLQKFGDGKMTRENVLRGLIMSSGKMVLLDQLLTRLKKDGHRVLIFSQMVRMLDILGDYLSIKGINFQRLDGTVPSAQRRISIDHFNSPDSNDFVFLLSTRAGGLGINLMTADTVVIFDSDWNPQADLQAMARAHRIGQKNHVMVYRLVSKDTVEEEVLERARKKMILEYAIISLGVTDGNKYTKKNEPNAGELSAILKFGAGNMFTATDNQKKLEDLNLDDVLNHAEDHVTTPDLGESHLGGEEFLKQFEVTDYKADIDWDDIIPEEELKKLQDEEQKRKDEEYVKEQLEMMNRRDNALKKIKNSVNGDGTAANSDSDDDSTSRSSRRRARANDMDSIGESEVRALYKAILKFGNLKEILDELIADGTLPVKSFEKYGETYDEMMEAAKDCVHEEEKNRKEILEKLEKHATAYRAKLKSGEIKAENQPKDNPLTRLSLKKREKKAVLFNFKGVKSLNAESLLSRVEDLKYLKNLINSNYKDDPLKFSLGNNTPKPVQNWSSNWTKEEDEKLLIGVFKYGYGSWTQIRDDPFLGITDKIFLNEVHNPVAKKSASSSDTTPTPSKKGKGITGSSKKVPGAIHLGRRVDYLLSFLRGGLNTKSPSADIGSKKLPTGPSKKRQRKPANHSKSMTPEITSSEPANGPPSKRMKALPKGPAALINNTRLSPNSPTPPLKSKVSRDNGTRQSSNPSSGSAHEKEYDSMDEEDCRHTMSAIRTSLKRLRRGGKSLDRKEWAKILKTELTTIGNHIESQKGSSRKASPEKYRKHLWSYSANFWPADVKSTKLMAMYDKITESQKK
# Protein translocase subunit SecA (Escherichia coli (strain K12)), sequence (P10408 whole entry): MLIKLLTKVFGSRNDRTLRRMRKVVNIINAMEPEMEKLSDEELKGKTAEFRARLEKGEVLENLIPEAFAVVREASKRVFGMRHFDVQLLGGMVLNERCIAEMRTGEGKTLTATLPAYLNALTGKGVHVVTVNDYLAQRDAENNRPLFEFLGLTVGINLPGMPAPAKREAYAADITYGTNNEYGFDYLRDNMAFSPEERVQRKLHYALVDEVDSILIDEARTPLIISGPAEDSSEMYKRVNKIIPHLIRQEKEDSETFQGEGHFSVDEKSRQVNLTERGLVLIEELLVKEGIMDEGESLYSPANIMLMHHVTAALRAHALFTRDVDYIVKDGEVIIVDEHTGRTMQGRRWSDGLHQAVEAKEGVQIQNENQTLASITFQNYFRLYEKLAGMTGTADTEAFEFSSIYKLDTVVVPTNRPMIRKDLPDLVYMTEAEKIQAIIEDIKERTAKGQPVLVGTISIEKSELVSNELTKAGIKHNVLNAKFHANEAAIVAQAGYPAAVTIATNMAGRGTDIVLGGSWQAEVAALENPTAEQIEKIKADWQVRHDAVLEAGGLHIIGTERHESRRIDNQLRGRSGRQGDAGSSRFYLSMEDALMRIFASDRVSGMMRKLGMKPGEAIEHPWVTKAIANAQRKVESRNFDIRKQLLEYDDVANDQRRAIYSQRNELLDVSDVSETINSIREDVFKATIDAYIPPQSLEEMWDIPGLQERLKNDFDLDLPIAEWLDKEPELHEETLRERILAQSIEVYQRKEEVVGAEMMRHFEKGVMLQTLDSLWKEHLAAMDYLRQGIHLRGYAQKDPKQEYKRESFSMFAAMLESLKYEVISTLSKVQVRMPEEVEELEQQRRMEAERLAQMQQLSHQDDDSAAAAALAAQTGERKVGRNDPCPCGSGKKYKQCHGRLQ
# Sialic acid-binding Ig-like lectin 9 (Homo sapiens), sequence (Q9Y336 whole entry): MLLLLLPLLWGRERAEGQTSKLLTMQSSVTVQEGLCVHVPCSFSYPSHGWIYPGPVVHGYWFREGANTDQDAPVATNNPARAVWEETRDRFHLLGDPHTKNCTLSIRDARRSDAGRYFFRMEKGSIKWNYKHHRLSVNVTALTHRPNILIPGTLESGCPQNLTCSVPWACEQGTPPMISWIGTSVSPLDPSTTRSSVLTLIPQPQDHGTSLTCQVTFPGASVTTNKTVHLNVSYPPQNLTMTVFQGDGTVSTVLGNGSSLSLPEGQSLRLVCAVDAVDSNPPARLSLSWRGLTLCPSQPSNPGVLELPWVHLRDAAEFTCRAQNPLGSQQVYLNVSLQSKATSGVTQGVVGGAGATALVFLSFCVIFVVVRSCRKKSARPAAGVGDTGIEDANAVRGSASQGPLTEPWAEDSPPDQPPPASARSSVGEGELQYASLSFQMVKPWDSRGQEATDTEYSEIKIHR
SMILES,Percent Effect [1] [%],Percent Effect [2] [%],Percent Effect [3] [%],Percent Effect [4] [%],Percent Effect (Trypanosoma cruzi) [%],Percent Effect [5] [%],Percent Effect [6] [%],Percent Effect (Homo sapiens) [%],Percent Effect [7] [%],Percent Effect [8] [%],Percent Effect [9] [%]
O=C(Cn1cccnc1=O)NC(Cc1cccs1)c1ccccn1 (configuration not stated),-3.91,9.46,6.77,0.0436,2.57,5.8,8.27,15.5,5.38,11.7,-11.5
Cn1cc(C2CCCN2C(=O)CCCOc2ccc(F)cc2F)cn1 (configuration not stated),-6.14,10.1,1.86,9.73,-0.283,1.9,-3.36,-0.895,4.43,3.8,-1.53
O=C(c1ccccn1)N1CCCC(c2nccn2CC2CCC2)C1 (configuration not stated),-7.93,0,-15.1,2.39,-2.35,-2.27,3.37,7.95,0,0,-2.91
O=C1OC2(CCNCC2)CN1CC(=O)N1CCCC1c1ccco1 (configuration not stated),-3.11,5.41,1.69,4.82,0.386,2.86,19.8,-0.46,5.82,19.5,-4.16
CCOCCn1c(=O)[nH]c2cc(C(=O)N(C)CCc3cn[nH]c3)ccc21,0.265,16.2,4.85,14.1,5.6,22.4,17.8,13,3.7,12.2,-7.29
CCn1ncnc1C(C)NC(=O)C1CCN(C(=O)COC)CC1 (configuration not stated),-7.01,8.11,-1.09,0.673,-0.489,4.22,9.19,1.26,10.8,18.5,-2.43
COCCN(C)CCN1CC2(CCN(C(=O)C3CCOC3)CC2)OC1=O (configuration not stated),-4.65,18.2,9.58,7.65,5.21,-12.4,23.1,6.21,7.53,18.5,-7.01
O=C(C1CC(=O)N(C2CCCC2)C1)N1CCN(CCn2cccc2)CC1 (configuration not stated),-3.53,13.3,-5.45,19.8,2.82,13.5,16.9,23,3.83,13.6,-7.64
Cc1nc(CC(=O)N2CCC[C@H]2c2nc(C(C)C)no2)cs1,-6.79,-1.39,0.72,-1.32,1.26,3.09,7.19,-13.6,3.16,5.13,-0.504
Cc1cc2nc(SCC(=O)N3CCCC3)n(-c3ccccc3)c(=O)c2[nH]1,-2.59,2.63,7.28,-3.44,-3.02,9.47,19.6,-5.99,6.38,2.6,-5.49
COCC(=O)NC1CC2(CCN(Cc3ccco3)CC2)c2ccccc21 (configuration not stated),-1.45,2.7,-1.83,3.44,-7.92,2.23,24.2,4.53,2.16,5.13,-3.97
O=C(Cc1cccs1)NC1CCN(c2cccc(F)c2)CC1,-3.15,16.4,6.31,18.6,2.74,7.27,9.05,-1.55,5.38,15,1.6
CCc1ncncc1C(=O)N1CCN(Cc2ccco2)CC1,-3.87,0,2.99,-2.08,-4.2,3.24,0.592,4.36,-3.45,-11.1,2.25
Fc1ccc(-c2cnc(CN3CCCC3Cn3cccn3)o2)cc1 (configuration not stated),-4.06,7.59,-2.14,-12.9,-4.82,7.22,12.7,24.8,2.46,13.9,-1.62
O=C(c1cccc(S(=O)(=O)NCCCc2ccco2)c1)N1CCOCC1,-4.29,2.74,6.53,-4.06,1.37,1.82,5.86,-5.12,7.53,15,-2.3
O=C(c1csc(-c2cccs2)n1)N1CCCC1Cn1cccn1 (configuration not stated),-3.61,10.5,-6.24,3.2,-3.83,1.08,-4.99,-2.06,3.45,6.17,0.105
NC(=O)C1CN(C(=O)Nc2ccccc2N2CCCCCC2)CCO1 (configuration not stated),-6.93,-48.6,-3.8,9.74,6.96,-3.88,4.31,11.3,1.98,15.8,-1.09
CCn1c(C2CCCN(Cc3nccn3CCOC)C2)nn(C)c1=O (configuration not stated),-0.824,8.11,-5.71,28.2,3.03,32.5,3.69,-44.6,9.68,18.5,-6.18
CC(C)(C)c1nc(CN2CCCC(Cn3cncn3)C2)cs1 (configuration not stated),-0.434,21.6,-0.165,-3.27,5,-17.6,10.6,3.9,1.48,18.5,-8.38
O=C(CCN1CCCC1C1CCCCC1)N1CCc2sccc2C1 (configuration not stated),-3.42,-48.6,11.2,-0.447,5.75,-5.21,-0.18,-25.7,14.3,11.1,10.3
O=C1CC(c2ccc(F)c(F)c2)c2snc(C(=O)O)c2N1 (configuration not stated),-0.493,-6.67,4.23,3.7,-2.36,0.176,2.77,-4.84,2.12,-5.13,-4.62
CN(C)C(=O)N1CCOCC2(CCN(c3ncccn3)C2)C1 (configuration not stated),-4.78,8.11,-5.27,28.6,6.35,-1.24,5.75,-36.2,6.45,11.1,-5.72
